This note sets out measurements from PubChem BioAssay AID720608 (Broad Institute, 2013).

Molecules are shown by their SMILES. Measured potencies and affinities stand elsewhere. Results filed as inconclusive are left out. Activity calls are given as the source filed them.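 Rule for the calls: active = compound whose fitted half-maximal concentration stays within twice the top dose, with falling signal, in all three exposure times; inconclusive = mixed calls across exposure times, weak flat curves, or poor fits; inactive = inactive at every exposure time, including opposite-direction effects.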

The assay in a line: cytotoxicity in SR immunoblastic lymphoma cells – cell-based, CellTiter-Glo ATP luminescence, 8-48 h, dry powder, mechanism study for HRAS target identification, late-stage follow-up (AID 720608). On the technique in general: ATP-based viability assays read luminescence as a measure of living cells.

As to `Cc1onc(C(=O)N2CCN(C(c3ccncc3)c3ccncc3)CC2)c1[N+](=O)[O-]`, the molecule was called inactive.
